± gives the standard deviation.
What follows are sequences tested on MILI (PIWIL2) piRISC loaded with piRNA #1 (26 nt) (assay: pre-steady-state target cleavage rate (min^-1); guide: piRNA #1 5'p-UGAGGUAGUAGGUUGUAUAGUAUCCA; MIWI and MILI are mouse PIWI proteins and EfPiwi is from a freshwater sponge; tags in brackets are library labels; higher = faster piRNA-guided slicing of the target). Conditions: auxiliary factor: 500 nM mouse GTSF1.
Procedure, shortened: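 Active affinity-purified piRISC carrying one synthetic guide (1 nM) was mixed with a transcribed, DNA-blocked target RNA library […] in HEPES–potassium acetate buffer at 33 °C for 0–8 or 0–960 min, with or without 500 nM GTSF1 partner protein. Uncleaved targets were then sequenced and normalised to depth and to weakly complementary targets. Three trials were pooled, and k3 was capped at 0.0001 min^-1. A burst-and-steady-state fit was applied to obtain the pre-steady-state cleavage rate.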
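Also: 1 nM active piRISC with 0.1 nM target library at 33 °C single turnover.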

Sequence | pre-steady-state target cleavage rate
GGAGACCUAUGAAUACAACCUAACUACCUCA | 0.00316 ± 0.0021
GGAGACCAUACUAAACAACCUACUACCUGA | 0.13 ± 0.018
GGAGACCUAUGAAUACUACCUACUACCUCA | 0.0049 ± 0.0017
GGAGACCUAUGAUAUCAAGCUACUACCUGA | 0.00472 ± 0.003
GGAGACCUUACUAUACAAGCUACAACCUCA | 0.239 ± 0.018
GGAGACCAUACUGAUACAACCUACUACCUCA | 0.112 ± 0.014
GGAGAGGAAACUAUACAUCCUACUACCUCA | 0.302 ± 0.029
GGAGACGAUACAUAACAACCUACUACCUCA | 0.114 ± 0.013
GGAGACCUAACUAUACAAGCUUCUACCUCA | 0.0324 ± 0.01
GGAGACGAUUCAAUACAACCUACUACCUCA | 0.104 ± 0.012
GGAGACCUAUGAUAUGUUGCUACUACCUUA | < 0.0001
GGAGUGGAUACUAAACAACCUACUUCCUCA | 0.00431 ± 0.0024
GGAGUCGAUACUAUAGAACCUACUACCUCA | 0.0641 ± 0.0083
GGAGACCAUACUUUACAACCUACUACGUCA | 0.0972 ± 0.016
GGAGACCUAUGUAUCAACCUACUACCUCA | 0.00951 ± 0.0023
GGAGACCUAUGAUAACAAACUACUACCUCA | 0.0114 ± 0.0029
GGAGACCUAUCAAUACAACCUACAACCUCA | 0.0677 ± 0.015
GGAGAGGAUACUAUAGUUCCUACUACCUCA | 0.18 ± 0.015
GGAGACCUAUGUAUUCAACCUACUACCUGA | 0.0167 ± 0.0046
GGAGACCUAUCUAUACAACCUAGUACCACA | 0.00922 ± 0.0045

Sequence | pre-steady-state target cleavage rate
GGAGACCUAUGAAUACAACGUACUACCUCA | 0.00541 ± 0.0019
GGAGACCUAACUAUACUACCUACAACCUCA | 0.0957 ± 0.018
GGAGACCUAUGUAUACAACCUACUACUCA | 0.063 ± 0.013
GGAGACCUUUGUAUACAACCUACUACCUCA | 0.0347 ± 0.0065
GGAGACCUUACUAUAGCAACCUACUACCUCA | 0.127 ± 0.012
GGAGACCUAUGAUUCACAACCUACUACCUCA | 0.00321 ± 0.0032
GGAGACCUAACUAAACAAGCUACUACCUCA | 0.15 ± 0.02
GGAGACCUAUGAAUACAAGCUACUACCUCA | 0.0349 ± 0.0069
GGAGACCUAUCUAUACUACCAACUACCUCA | 0.00495 ± 0.0022
GGAGACCUUACUUUACAACCUACAACCUCA | 0.0873 ± 0.013
GGAGAGGAUACUUUACAACCUACUACCACA | 0.152 ± 0.015
GGAGACCUAUGUAUACAUCCUAGUACCUCA | 0.015 ± 0.0049
GGAGACCAUACUAAACAACGUACUACCUCA | 0.0192 ± 0.003
GGAGACCAUAGUAUACAACCUACAACCUCA | 0.129 ± 0.017
GGAGACCUAUGAUAUGUUCCUACUACCCCA | < 0.0001
GGAGACCAUACUAUACAACCUGCUACCUCA | 0.0337 ± 0.0076
GGAGACCUUACUAUACAUCCUACAACCUCA | 0.214 ± 0.019
GGAGACCUAUGAUAUGUUCCUUCUACCACA | < 0.0001
GGAGACCUAUGAUUUCAACCUACAACCUCA | 0.00341 ± 0.0021
GGAGACCUAUCUUUACAACCUACUACCUGA | 0.0554 ± 0.012

Source: the supplement of paper PMC10338343
